Where “and” joins values, the source holds several entries; their conditions need not be identical. Identical values can stand only once. Counter-ions that a name gives are not always drawn.

Drawing on the supplement of paper PMC10981050, this text covers cell viability for 40 molecules.

In the assay the test system is K562. Nature of the assay: cell viability relative to vehicle control; higher = less cytotoxic. The conditions noted are these: 10 µM; SRSF2 genotype: SRSF2 P95H/wt. The essentials: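 After removal of identity-inconsistent compounds, the Selleck bioactive, kinase and epigenetic probe libraries were screened on CRISPR-edited mutant clones and isogenic wild-type clones of four leukaemia lines. Plates were 384-well, each well holding 2000 cells in 50 µL medium and receiving a single 10 µM acoustically dispensed dose. CellTiter-Glo luminescence was read 48 h later, after the supernatant was taken off. Genedata Screener was used to express viability as percent of the on-plate vehicle control.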
What is called cell viability is a read-out of living cells in per cent, often relative to untreated cells. Consider `CC(C)Cc1ccc(C(C)C(=O)O)cc1` (stereo not given) [Ibuprofen (Advil)], for which the cell viability is 99.3% and 98.5%.

With `COCCOc1cnc2ccn([C@H](C)c3nnc4c(F)cc(-c5cnn(C)c5)cn34)c(=O)c2c1`, the cell viability is 86.5% and 87.1%.

`CC(=O)O[C@H]1C(=O)[C@@]2(C)[C@H]([C@H](OC(=O)c3ccccc3)[C@]3(O)C[C@H](OC(=O)[C@H](O)[C@@H](NC(=O)c4ccccc4)c4ccccc4)C(C)=C1C3(C)C)[C@]1(OC(C)=O)CO[C@@H]1C[C@@H]2O` [Paclitaxel (Taxol)]: the cell viability was 24.2% and 40.5%.

As for `O=C[C@H](O)[C@H]1OC(=O)[C@@H](O)[C@H]1O` [D-Glucurone], the cell viability was 90.4% and 88.2%.

For the molecule `CC(Oc1cc(-c2cnn(C3CCNCC3)c2)cnc1N)c1c(Cl)ccc(F)c1Cl` [(S)-crizotinib], the cell viability was 85.7% and 81%.

`CCS(=O)(=O)N1CCC([C@@H](C)n2c(C)c(C(=O)NCc3c(OC)cc(C)[nH]c3=O)c3ccccc32)CC1`: the cell viability is 100% and 98.2%.

With `C#Cc1cccc(Nc2ncnc3cc4c(cc23)OCCOCCOCCO4)c1` [Icotinib], the cell viability was 96.1% and 94%.

On to `COc1cc(Nc2c(C#N)cnc3cc(OCCCN4CCN(C)CC4)c(OC)cc23)c(Cl)cc1Cl` [Bosutinib (SKI-606)], for which the cell viability is 2.19% and 3.5%.

`COC(=O)N[C@H](C(=O)N1CC2(CC2)C[C@H]1c1nc(-c2ccc3c(c2)C(F)(F)c2cc(-c4ccc5[nH]c([C@@H]6[C@H]7CC[C@H](C7)N6C(=O)[C@@H](NC(=O)OC)C(C)C)nc5c4)ccc2-3)c[nH]1)C(C)C` [Ledipasvir (GS5885)]: the cell viability is 84.9% and 87.8%.

Turning to `Clc1ccc(CSC(Cn2ccnc2)c2ccc(Cl)cc2Cl)cc1` (stereo not given) [Sulconazole Nitrate], the cell viability is 57.2% and 61.2%.

As to `COc1ccc2c(c1)c(CC(=O)OCC(=O)O)c(C)n2C(=O)c1ccc(Cl)cc1` [Acemetacin (Emflex)], the cell viability is 101% and 98.4%.

In the case of `CC(C)(O)C1CCC(C)(C2C(O)CC3(C)C4CC(O)C5C(C)(C)C(O)CCC56CC46CCC23C)O1` (stereo not given) [Cyclogalegenol], the cell viability was 93.6% and 88.3%.

With `Cc1cc(Cn2cnc3c2CC(C(=O)O)N(C(=O)C(c2ccccc2)c2ccccc2)C3)ccc1N(C)C` (stereo not given), the cell viability was 100% and 97.2%.

In the case of `CC[C@H](NC(=O)[C@H](C)NC)C(=O)N1C[C@@H](O)C[C@H]1Cc1c(-c2[nH]c3cc(F)ccc3c2C[C@@H]2C[C@H](O)CN2C(=O)[C@H](CC)NC(=O)[C@H](C)NC)[nH]c2cc(F)ccc12`, the cell viability was 97.7% and 102%.

Take `NCCCCCC(=O)O`: the cell viability is 99% and 100%.

`Cc1ccc(NC(=S)NNc2c([N+](=O)[O-])cc(C(F)(F)F)cc2[N+](=O)[O-])cc1Cl`: the cell viability was 81% and 81.3%.

Take `CCCCCCCCCC(C)=O` [Methylnonylketone]: the cell viability was 93.2% and 96.8%.

`CC(C)n1nccc1-c1ncccc1COc1cccc(O)c1C=O` [Voxelotor(GBT440, GTx011)]: the cell viability was 97.7% and 98.4%.

As to `O=c1cc(CN2CCOCC2)occ1OCCCCCSc1ccnc2cc(C(F)(F)F)ccc12`, the cell viability is 59.9% and 65.2%.

For the molecule `CCCOC(=O)c1cc(O)c(O)c(O)c1` [Propyl gallate], the cell viability is 96.2% and 91%.

Turning to `Cn1c2ccccc2c2c3c(c4c5ccccc5n(CCC#N)c4c21)CNC3=O`, the cell viability is 104% and 99.7%.

Consider `CC(C)c1ccccc1Cc1cc(C(=O)Nc2ccc(S(=O)(=O)c3ccccc3C(C)(C)C)cc2)c(O)c(O)c1O`, for which the cell viability was 8.56% and 5.5%.

As for `COc1ccc2cc1Oc1ccc(cc1)C[C@H]1c3cc(c(OC)cc3CCN1C)Oc1c(O)c(OC)cc3c1[C@H](C2)N(C)CC3` [Fangchinoline], the cell viability was 5.78% and 5.22%.

As for `CC(C)C(=O)Oc1ccc(CO)cc1[C@H](CCN(C(C)C)C(C)C)c1ccccc1` [Fesoterodine Fumarate], the cell viability is 97.2% and 107%.

Turning to `COc1ccc2c(c1)c(CC(=O)O)c(C)n2C(=O)c1ccc(Cl)cc1` [Indometacin Sodium], the cell viability is 97.1% and 90.1%.

Take `Nc1cccc(S(=O)(=O)N2CCCN(S(=O)(=O)c3ccc4c(c3)OCCO4)CC2)c1`: the cell viability was 90.8% and 101%.

On to `Cc1cc(-c2ncc(CC(=O)Nc3ccc(-c4cnccn4)cn3)cc2C)ccn1`, for which the cell viability was 73.5% and 84.3%.

As for `CC(C)(O)C1CCC(C)(C2C(O)CC3(C)C4CC(OC5OC(CO)C(O)C(O)C5O)C5C(C)(C)C(OC6OCC(O)C(O)C6O)CCC56CC46CCC23C)O1` (stereo not given) [Astragaloside A], the cell viability was 104% and 103%.

Take `O=c1[nH]cnc2c1ncn2[C@H]1C[C@H](O)[C@@H](CO)O1` [2'-Deoxyinosine]: the cell viability is 120% and 113%.

Turning to `CCN(CC)C(=O)C1(c2ccccc2)CC1CN` (stereo not given) [Milnacipran HCl], the cell viability was 96.3% and 102%.

Take `Clc1ccc(COC(Cn2ccnc2)c2ccc(Cl)cc2Cl)cc1` (stereo not given) [Econazole nitrate (Spectazole)]: the cell viability was 67.2% and 76.7%.

Take `COc1cc(C(=O)OCCCCNC(=N)N)cc(OC)c1O` [Leonurine]: the cell viability was 105% and 99%.

On to `C[C@@H](Oc1ccc2[nH]nc(/C=C/c3cnn(CCO)c3)c2c1)c1c(Cl)cncc1Cl`, for which the cell viability is 36.1% and 35.5%.

For `COc1ccccc1S(=O)(=O)Nc1ccc2c(c1)CN(C)C(=O)N2`, the cell viability was 81.5% and 75.9%.

`Clc1cccc(CN=C2Nc3ccccc3NC23CCNCC3)c1` [Liproxstatin-1]: the cell viability is 68.8% and 75.6%.

In the case of `O=C(O)c1ccc(O)c2ncccc12`, the cell viability is 99.2% and 102%.

As to `CO[C@H]1C[C@@H]2CC[C@@H](C)[C@@](O)(O2)C(=O)C(=O)N2CCCC[C@H]2C(=O)O[C@H]([C@H](C)C[C@@H]2CC[C@@H](OP(C)(C)=O)[C@H](OC)C2)CC(=O)[C@H](C)/C=C(\C)[C@@H](O)[C@@H](OC)C(=O)[C@H](C)C[C@H](C)/C=C/C=C/C=C/1C` [Deforolimus (MK-8669)], the cell viability is 71.2% and 68.8%.

Turning to `Cc1ccc(-c2n[nH]c3c2C(c2cccc(O)c2)N(c2ccc(C(=O)O)cc2)C3=O)cc1` (stereo not given), the cell viability was 104% and 100%.

For `C=C(C(=O)O)C1CCC(C)C2CCC(C)=CC12` (stereo not given) [Artemisic acid], the cell viability was 114% and 110%.

As for `CC(C)c1ccc(NC(=O)Cn2cnc3c2c(=O)n(C)c(=O)n3C)cc1`, the cell viability was 88.2% and 87.9%.
